Our source for the max response values is PubChem BioAssay AID2314 (National Center for Advancing Translational Sciences (NCATS), 2010).

In all, about 300,000 compounds went through this assay and about 37,000 (12%) were called active. For the sample, actives were picked, then their nearest neighbours and some compounds at random. A number with no mark means an inactive call. Rule as the data show it: active = max response mostly above about 13% (no sharp cut-off); inactive = mostly below about 14%.

A short description of the experiment: Cycloheximide Counterscreen for Small Molecule Inhibitors of Shiga Toxin. Also: read at 38.3 µM for the half of the compounds with a filed dose; 0% is about no effect. The conditions noted are these: cell reporter, cycloheximide protein synthesis inhibition counterscreen; active compounds read high. (In general: Counterscreens check selectivity or assay interference.)
On to `Cn1c(SCC(=O)N2CCOCC2)nnc1-c1ccc2ncccc2c1`, for which the max response is -0.963%.

On to `O=C(CCS(=O)(=O)c1ccccc1)Nc1nc2c(s1)CCCC2`, for which the max response is 5.94%.

For the compound `CC(C)n1c(CN2CCN(Cc3ccccc3)CC2)nc2ccccc21`, the max response was -2.09%.

Consider `CCn1cc(C(=O)NCc2ccc(OC)cc2OC)c(=O)c2ccc(C)nc21`, for which the max response was -2.54%.

With `FC(F)(F)c1nnc2sc(-c3ccco3)nn12`, the max response is -1.25%.

Turning to `COc1ccc(S(=O)(=O)N2CCC(C(=O)N3CCCC3)CC2)cc1C`, the max response is -13.9%.

As for `CN(Cc1ccccc1)C(=O)c1cccc(C(=O)N(C)Cc2ccccc2)c1`, the max response was -3.47%.

Consider `CC(C)(C)c1ccc(NC(=O)NCc2ccco2)cc1`, for which the max response was 47.3% (active).

As to `O=C(/C=C/c1cnc2ccccc2n1)NC1CCCCCC1`, the max response was 49.7% (active).

On to `CS(=O)(=O)N1CCc2cc(C(=O)Nc3ccccc3)ccc21`, for which the max response was -1.85%.

Regarding `COc1ccc(C(=O)NC2CC2)cc1OC1CCN(Cc2cnn(C)c2)CC1`, the max response is -0.356%.

As for `CCC(=O)NC(=S)Nc1ccc(NC(=O)c2ccco2)c(Cl)c1`, the max response is 16.5%.

Turning to `Cc1ccc(NC(=S)NCCN2CCOCC2)cc1`, the max response was -2.44%.

As to `CCOc1ccccc1-c1cc(C(=O)N2CCOCC2)c2ccccc2n1`, the max response was -3.29%.

For the compound `Cc1ccccc1C(=O)OC1OC(=O)C(Cl)=C1Nc1ccccc1` (stereo unspecified), the max response is 0.412%.

For the compound `N=c1n(Cc2ccc(Cl)cc2)c2ccccc2n1CC(O)c1ccco1` (stereo unspecified), the max response was -4.56%.

`CCN(Cc1ccncc1)C(=O)CCc1ccccc1`: the max response is -2.09%.

As for `NS(=O)(=O)c1ccc(NC(=O)COC(=O)c2cc3ccccc3oc2=O)cc1`, the max response was 10.3% (active).

As for `Cc1cc(C)n(C(=O)c2ccc(S(=O)(=O)N3CCCC3)cc2)n1`, the max response was -2.32%.

Turning to `COc1ccc(/C=C2\SC(=N)N(c3ccc(F)cc3)C2=O)cc1`, the max response is -4.26%.

For the compound `COc1ccc(C(=O)C2CCCN(S(=O)(=O)c3cccc(C)c3)C2)c(C)c1` (stereo unspecified), the max response was 1.12%.

As for `CC(=O)Oc1ccc2c(c1)C(=O)c1ccccc1C2=O`, the max response was 8.81%.

Turning to `C/C(=N\N)c1c(-c2ccccc2)c2cc(Br)ccc2[nH]c1=O`, the max response is 1%.

Turning to `COc1ccc(C2=NN(c3ccccc3)C(c3cccs3)C2)cc1` (stereo unspecified), the max response is 0.803%.

Regarding `Cc1nc(-c2ccc(F)cc2)c(CC(=O)N2CCN(S(=O)(=O)c3ccc(F)cc3)CC2)s1`, the max response was -1.12%.

For `COC(=O)c1ccc(-n2cnc3ccccc32)nc1`, the max response is 24.9% (active).

As for `C=CCc1cccc2cc(C(=O)Nc3ccc(NC(C)=O)cc3)c(=O)oc12`, the max response is 7.03%.

On to `COCCNc1cc(-c2ccccc2)nc2cc(-c3cccc(F)c3)nn12`, for which the max response was -0.87%.

`CNC(=O)CN1C(=O)NC(c2ccccc2)(c2ccccc2)C1=O`: the max response was -2.25%.

Regarding `COc1cccc(S(=O)(=O)NCc2ccc(C(=O)NCc3ccccn3)cc2)c1`, the max response is 1.45%.

In the case of `CN(C)CCCn1c(SCc2ccc(Cl)cc2)nnc1-c1ccncc1`, the max response is -2.48%.

On to `CC(C)CNC(=S)Nc1ccc(F)cc1`, for which the max response is -3.91%.

Consider `O=C(CSc1n[nH]c(=O)n1-c1ccccc1)Nc1ccccc1C(F)(F)F`, for which the max response is -2.47%.

In the case of `CCN1CCN(C(=O)c2cc3cc4ccc(OC)cc4nc3s2)CC1`, the max response was 15.1% (active).

With `Cc1noc(C)c1COc1ccc2ccc(=O)oc2c1`, the max response was -2.41%.

With `CCOc1cc2[nH]c(=O)n(Cc3ccc(C(=O)NCCCN4CCCC4=O)cc3)c(=O)c2cc1OCC`, the max response was 3.4%.

In the case of `O=C1/C(=C/c2cccs2)CCC1C1CCCC1` (stereo unspecified), the max response was 29.4% (active).

On to `CCN1C(=O)C(CC(=O)Nc2cc(C)ccc2C)SC1=Nc1ccc(S(N)(=O)=O)cc1` (stereo unspecified), for which the max response was -7.73%.

As to `O=C(NCc1cccnc1)c1cccc(-c2cc3ccccc3oc2=O)c1`, the max response was 12.9%.

Turning to `Cc1ccc(S(=O)(=O)Oc2ccc(/C=N/NC(=O)c3ccncc3)cc2)cc1`, the max response was 6.52%.

Turning to `Cc1ccc2nc(-c3ccncc3)cc(C(=O)Nc3ccc4c(c3)OCCO4)c2c1`, the max response is 7.28%.

On to `Cc1ccc(NC(=O)NC(=O)c2ccccc2)cc1F`, for which the max response is 25.9% (active).

As to `Clc1ccc(-c2cc(-c3ccccn3)on2)c(Cl)c1`, the max response was 29.5% (active).

In the case of `COc1cc(NC(=O)C2=CC(c3ccco3)=NS(=O)(=O)N2C)cc(OC)c1OC`, the max response is 2.06%.

With `CN(c1ccc(C(=O)N2CCc3ccccc3C2)cc1)S(C)(=O)=O`, the max response was 18.8%.

On to `COc1ccc(NC(=O)C2CCC(CNC(=O)[C@@H]3Cc4ccccc4CN3)CC2)cc1` (stereo partly specified), for which the max response was 15.5%.

For `C/C(=N\NS(=O)(=O)c1ccccc1)c1c(O)cc(C)oc1=O`, the max response was 3.15%.

For `Cc1nn(C)cc1C(=O)NNC(=S)Nc1ccc(Cl)cc1`, the max response is -3.2%.

Turning to `CCC(C)NCC(=O)Nc1ccc([N+](=O)[O-])cc1C(=O)Nc1ccccc1F` (stereo unspecified), the max response was 9.91%.

As for `COc1ccc(C(=O)CSc2nnnn2C)c(OC)c1`, the max response is -3.16%.

As for `CCOC(=O)c1cc2cc(C)ccc2[nH]1`, the max response was 39.7% (active).

With `Fc1cccc(CSc2nnc3ccc(-c4ccncc4)nn23)c1`, the max response is 2.07%.

In the case of `O=C(NCCc1ccccc1)C1CCC(Cn2c(=O)c3ccccc3n(Cc3cccnc3)c2=O)CC1` (stereo unspecified), the max response is -1.63%.

With `C=CCn1c(CCNC(=O)c2cccs2)n[nH]c1=S`, the max response was 2.82%.

Consider `O=[N+]([O-])c1cc(S(=O)(=O)Nc2cccc(Cl)c2)ccc1N=Nc1c(O)[nH]c2ccccc12`, for which the max response is -1.65%.

Take `CCc1ccc(NC(=O)CS(=O)CC(=O)N2CCN(c3ccccc3F)CC2)cc1` (stereo unspecified): the max response is 3.43%.

In the case of `CCc1nn(CCCC(=O)Nc2ccc(C)cc2C)c(=O)c2cc3occc3n12`, the max response is 0.647%.

As for `CC(C)NS(=O)(=O)c1ccc(NC(=O)c2cccnc2)cc1`, the max response was -3.02%.

On to `N#Cc1c(NC(=O)CCCl)sc2c1CCCCC2`, for which the max response is 21.9% (active).

With `C=CCn1c(CSc2nc3ccccc3s2)nnc1SCC(=O)NCc1ccco1`, the max response was 0.347%.

As for `CCOc1ccc(NC(=O)CCS(=O)(=O)c2ccc3c(c2)CCCN3C(=O)CC)cc1`, the max response is -2.69%.

As to `O=C(Nc1ccc(C(=O)N2CCCCC2)cc1)c1cccc([N+](=O)[O-])c1`, the max response was -4.06%.

Regarding `O=C(Cn1nnc(-c2ccccc2)n1)NCc1ccccc1`, the max response was -2.67%.

Consider `CCOC(=O)C1(CCOC)CCN(Cc2ccc(C(=O)OC)cc2)CC1`, for which the max response is 19.1% (active).

Regarding `O=C(Nc1ccccc1N1CCCC1)c1ccc2ccccc2c1`, the max response is 18.5%.

In the case of `Clc1cc(NC2CCCCC2)ncn1`, the max response is 3.36%.

For `Cc1ccc(CN(CC(=O)NCC2CCCO2)S(=O)(=O)c2ccc(C)cc2)cc1` (stereo unspecified), the max response was -1.68%.

In the case of `CCC(C)(C)NC(=O)C(c1ccc(O)cc1)N(Cc1ccco1)C(=O)CCC(=O)Nc1ccccn1` (stereo unspecified), the max response was 13.8%.

As for `COc1ccccc1N1CC(C(=O)Nc2nnc(SCC(=O)NCC3CCCO3)s2)CC1=O` (stereo unspecified), the max response was 8.07%.

Take `O=C(NC(Cc1ccc(O)cc1)C(=O)O)/C(=C/c1ccccc1)NC(=O)c1ccccc1` (stereo unspecified): the max response was 18.4%.

Consider `CCOC(=O)C1CCCN(CCSc2ccc(C)cc2)C1` (stereo unspecified), for which the max response is 0.771%.

In the case of `O=C(CNC(=O)COc1ccccc1)NCCc1ccccn1`, the max response was 5.88%.

In the case of `O=C(Nc1ccc(C(=O)O)c(O)c1)c1ccccc1`, the max response was -3.21%.

Take `Cc1ccc(S(=O)(=O)c2nnn3c2nc(N2CCN(c4ccccn4)CC2)c2ccccc23)cc1`: the max response is -2.94%.

In the case of `O=C(Nc1cnccn1)c1cccnc1`, the max response was -3.29%.

Regarding `Cc1ccc(S(=O)(=O)/N=C(/Nc2ccc3[nH]c(=O)[nH]c3c2)c2ccccc2)cc1`, the max response was -2.26%.

On to `CC(=O)c1ccc(S(=O)(=O)N2CCC3(CC2)OCCO3)cc1`, for which the max response was -6.29%.

For the compound `COc1ccc2c(Cl)c(-c3nnco3)sc2c1`, the max response was 0.855%.

On to `CC(C)(CNC(=O)c1ccc(Cl)c(S(=O)(=O)N2CCc3ccccc3C2)c1)N1CCOCC1`, for which the max response is -3.28%.

`CC(C)C(=O)Nc1ccc(C(=O)NNC(=O)c2cccs2)cc1`: the max response is 19.4% (active).

On to `O=C(Nc1ccccc1)OCc1cn(-c2ccc(Cl)cc2)nn1`, for which the max response is -3.74%.

`COc1ccc(C(=O)O/N=C(\N)Cc2ccc(Cl)cc2Cl)cc1OC`: the max response was 4.82%.

Take `CCC(CC)C(=O)Nc1c2c(nn1-c1ccc(C)cc1)CS(=O)(=O)C2`: the max response is -1.32%.

`COc1ccc(CCN2C(=O)C(C)=C(C)C2=O)cc1OC`: the max response was 1.83%.

With `COc1ccc2[nH]c3nc(SCC(=O)NC4CC4)nnc3c2c1`, the max response was -1.61%.

In the case of `COc1ccc(OC)c(CNC(=O)Cn2nc(C)c3c(C)n(-c4ccc(C)cc4)nc3c2=O)c1`, the max response is 2.16%.

On to `O=C(CNCCC1=CCCCC1)Nc1ccccc1N1CCCCCC1`, for which the max response was -4.26%.

For `COCc1c(C(=O)N/N=C/C2CC=CCC2)nnn1-c1nonc1N` (stereo unspecified), the max response is 1.58%.

As to `CC1Cc2cc(/C(O)=C3\C(=O)C(=O)N(Cc4cccnc4)C3c3ccccc3F)ccc2O1` (stereo unspecified), the max response was -1.92%.

As for `O=C(NC1CCCC1)c1ccc(Br)s1`, the max response was 19.5% (active).

As for `CCOC(=O)[C@H]1[C@H]2COc3cc(OC)ccc3[C@@H]2N2C(=O)N(c3ccc(Br)cc3)C(=O)[C@@]12C`, the max response is -2.74%.
